Reference: PubChem BioAssay (Tox21)
Values joined by “and” are separate entries in the source; they are usually repeats but may differ in a detail not shown here. Equal values may be shown once. Inconclusive results are not listed. More than one record can exist for a structure, and the calls need not agree. Active and inactive are the calls of the source. Unless noted, the call rests on the fitted dose curve; in most records, active means well fitted curve in the direction sought with a large enough effect in the repeat runs; inconclusive means weak or mixed curves; inactive means no such curve, though single readings can be large; an effect the other way counts as inactive or inconclusive.

How the values were obtained:
[1] = qHTS assay for small molecules that induce genotoxicity in human embryonic kidney cells expressing luciferase-tagged ATAD5 (AID 651632); further: nearly all actives have a fitted effect of over 15% in size
How it was run: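 Reporter cells (HEK293T) express luciferase-tagged ATAD5, a protein that accumulates after DNA damage. Treat 16 hr at 37C/5% CO2, add Amplite, wait 30 min at RT, and read luminescence.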

[2] = qHTS assay for small molecule agonists of the p53 signaling pathway - cell viability (AID 651633; calls by dose curve;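 further: p53RE-bla HCT reporter cells with a stable beta-lactamase p53 reporter; series mostly up to about 83 µM; nearly all actives have a fitted effect of over 30% in size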)
How it was run: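 Viability counter-read: CellTiter-Glo luminescence (30 min, room temperature) in the same p53RE-bla plates. These plates had been exposed to compounds for 16 h at 37 C.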

[3] = qHTS assay for small molecules that induce genotoxicity in human embryonic kidney cells expressing luciferase-tagged ATAD5 - cell viability (AID 651634; calls by dose curve; further: nearly all actives have a fitted effect of over 25% in size)
How it was run: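 Seeding of 2,000 HEK293T ATAD5-luciferase cells per well preceded pin-tool compound transfer. Plates sat 15.5 hr at 37C under 5% CO2, then fluorescence was read after 30 min with CellTiter-Fluor.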

[4] = qHTS assay for small molecule disruptors of the mitochondrial membrane potential - cell viability (AID 720634; calls by dose curve; further: nearly all actives have a fitted effect of over 20% in size; further: potency means the concentration at half of the fitted maximal effect)
How it was run: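 Measuring cytotoxicity alongside mitochondrial potential, the screen quantified ATP by luminescence in HepG2 cells after 1 hr compound incubation and a 30 min room-temperature CellTiter-Glo step.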

[5] = qHTS assay for small molecule disruptors of the mitochondrial membrane potential (AID 720635); further: potency means the concentration at half of the fitted maximal effect
How it was run: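 Mitochondrial membrane potential tracked with Mito-MPS dye, red aggregates (ex 540/em 590 nm) against green monomers (ex 490/em 535 nm). Compound treatment 1 hr at 37C, dye 30 min in HepG2.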

[6] = qHTS assay to test for compound auto fluorescence at 535 nm (green) in HepG2 cells (AID 720675)
[7] = qHTS assay to test for compound auto fluorescence at 460 nm (blue) in HEK293 cells (AID 720678)
How it was run: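 Cells were seeded and left to adhere for 4-5 hr at 37C. Compounds were then pin-transferred. After an overnight incubation at 37C under 5% CO2, intrinsic fluorescence at 405/460 nm was measured and referenced to triamterene.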

[8] = qHTS assay to test for compound auto fluorescence at 535 nm (green) in HEK293 cells (AID 720680)
[9] = qHTS assay to test for compound auto fluorescence at 460 nm (blue) in HEK293 cell free culture (AID 720681)
How it was run: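 Blue fluorescence (Ex 405/Em 460 nm, triamterene-equivalent) was read immediately after pin transfer of compound or DMSO into medium (DMEM, 10% FBS) without cells.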

[10] = qHTS assay to test for compound auto fluorescence at 535 nm (green) in HEK293 cell free culture (AID 720682)
How it was run: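 Each library compound, or DMSO control, is added by pintool to medium alone, comprising DMEM and 10% FBS. Emission at 535 nm following 485 nm excitation is quantified against fluorescein.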

[11] = qHTS assay to test for compound auto fluorescence at 590 nm (red) in HEK293 cell free culture (AID 720683)
How it was run: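 Red-channel autofluorescence of compounds in culture medium (DMEM, 10% FBS), no cells, measured at 540/590 nm. Rose Bengal sodium is the reference fluorophore for equivalence.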

[12] = qHTS assay to test for compound auto fluorescence at 590 nm (red) in HepG2 cell free culture (AID 720684)
How it was run: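 Plate contents were MEM with 10% FBS plus test compound or DMSO, no cells. Fluorescence was recorded with 540 nm excitation and 590 nm emission.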

[13] = qHTS assay to test for compound auto fluorescence at 460 nm (blue) in HepG2 cell free culture (AID 720685)
How it was run: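 Compound (23 nL) or DMSO pinned into cell-free MEM with 10% FBS; blue fluorescence read at 405/460 nm excitation/emission, expressed as auto-fluorescence equivalency to triamterene.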

[14] = qHTS assay to test for compound auto fluorescence at 535 nm (green) in HepG2 cell free culture (AID 720686)
[15] = target: Glucocorticoid receptor (Homo sapiens) (UniProt P04150); assay: qHTS assay to identify small molecule agonists of the glucocorticoid receptor (GR) signaling pathway (AID 720691; active means well fitted activation curve with a large enough effect in the signal ratio in the repeat runs, not every such curve was filed as active; the % refers to the signal ratio)
Chain of Glucocorticoid receptor (Homo sapiens) (P04150 whole entry, looked up): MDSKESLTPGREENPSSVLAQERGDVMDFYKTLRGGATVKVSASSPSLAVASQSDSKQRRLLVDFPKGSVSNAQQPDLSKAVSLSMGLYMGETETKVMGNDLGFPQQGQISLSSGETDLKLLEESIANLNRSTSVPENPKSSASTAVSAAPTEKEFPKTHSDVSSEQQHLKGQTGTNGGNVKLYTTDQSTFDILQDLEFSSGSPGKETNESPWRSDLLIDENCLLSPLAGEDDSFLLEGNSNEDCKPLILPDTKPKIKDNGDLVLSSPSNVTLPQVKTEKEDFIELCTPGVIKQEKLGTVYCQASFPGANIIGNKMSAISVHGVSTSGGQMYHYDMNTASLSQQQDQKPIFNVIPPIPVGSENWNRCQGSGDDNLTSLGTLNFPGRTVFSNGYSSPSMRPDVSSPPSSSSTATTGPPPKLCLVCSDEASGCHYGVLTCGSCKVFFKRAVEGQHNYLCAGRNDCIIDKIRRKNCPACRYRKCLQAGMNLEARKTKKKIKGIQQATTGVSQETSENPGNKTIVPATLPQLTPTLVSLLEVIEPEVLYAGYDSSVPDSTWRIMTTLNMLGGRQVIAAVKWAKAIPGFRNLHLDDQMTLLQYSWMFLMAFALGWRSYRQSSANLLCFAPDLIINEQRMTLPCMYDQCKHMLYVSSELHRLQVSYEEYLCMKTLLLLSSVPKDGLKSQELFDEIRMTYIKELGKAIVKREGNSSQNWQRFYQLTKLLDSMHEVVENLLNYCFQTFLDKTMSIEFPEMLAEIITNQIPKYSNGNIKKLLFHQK
How it was run: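 Reporter read-out: fluorescence intensity following 2 h room-temperature LiveBLAzer B/G FRET substrate loading. Prior step: GR-bla HeLa cells held 4 h, then treated 18 h at 37 C.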

[16] = target: Glucocorticoid receptor (Homo sapiens) (UniProt P04150); assay: qHTS assay to identify small molecule antagonists of the glucocorticoid receptor (GR) signaling pathway (AID 720692; active means well fitted inhibition curve with a large enough effect in the signal ratio in the repeat runs, not every such curve was filed as active; the % refers to the signal ratio; further: potency means the concentration at half of the fitted maximal effect)
How it was run: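 Dexamethasone (5 nM final) stimulated a stably integrated GRE-beta-lactamase reporter in HeLa cells during 18 h co-incubation with compounds; signal was quantified as fluorescence intensity of B/G FRET substrate after 2 h.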

[17] = qHTS assay for small molecule agonists of the p53 signaling pathway (AID 651631; calls by dose curve; further: nearly all actives have a fitted effect of over 15% in size)
How it was run: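 Beta-lactamase reporter activity under p53 response elements was quantified in HCT-116 cells by FRET fluorescence, following 16 h incubation with test compounds at 37 °C and 2 h substrate development at room temperature.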

[18] = qHTS assay to test for compound auto fluorescence at 590 nm (red) in HEK293 cells (AID 720679)
How it was run: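 Each well held 2,000 HEK293 cells in medium containing 10% dialyzed FBS. Following 4-5 hr attachment at 37C, 23 nL test compound or DMSO was added; plates sat overnight, and red fluorescence (540/590nm) was recorded.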

[19] = qHTS assay to test for compound auto fluorescence at 460 nm (blue) in HepG2 cells (AID 720687)
How it was run: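 Blue-channel autofluorescence (Ex/Em 405/460 nm, triamterene-equivalent) was measured after 1 hr compound exposure at 37 C, 5% CO2. Cells were HepG2, plated overnight at 37 C in MEM plus 10% FBS.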

[20] = qHTS assay to test for compound auto fluorescence at 590 nm (red) in HepG2 cells (AID 720674)
How it was run: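 Red autofluorescence (Ex/Em 540/590 nm, Rose Bengal sodium equivalents) was measured in HepG2 cells, 2,000 per well in MEM plus 10% FBS, plated overnight at 37 C. Readings were taken 1 hr after adding 23 nL compound or DMSO, at 37 C and 5% CO2.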

Measured: Potency

CNC(=S)N(C)C
not listed: [17] | [18] | [19] | [20]
inactive: all other assays above

C=CCc1ccc(OC)c(OC)c1
not listed: [4] | [5] | [6] | [20]
inactive: all other assays above

C[C@]12CC[C@@H]3c4ccc(O)cc4CC[C@H]3[C@@H]1C[C@@H](O)[C@@H]2O
active: [16] 12 µM and 38.9 µM
not listed: [1] | [3] | [15]
inactive: all other assays above

CC(=O)CCC=C(C)C
not listed: [15] | [17]
inactive: all other assays above

CCCCC(C=O)CC (centres undefined)
not listed: [6] | [11] | [17]
inactive: all other assays above

CSc1ccc(Cl)cc1
not listed: [8] | [15] | [17] | [20]
inactive: all other assays above

O=C1c2ccccc2CCc2ccccc21
active: [5] 31.3 µM
not listed: [15] | [16] | [17] | [18] | [19]
inactive: all other assays above

C=C(C)CNCC
not listed: [4] | [5] | [15] | [18] | [19] | [20]
inactive: all other assays above

CC1(C)S[C@@H]2[C@H](NC(=O)COc3ccccc3)C(=O)N2[C@H]1C(=O)O
not listed: [6] | [16] | [17]
inactive: all other assays above

CCCCOC(=O)c1ccc(N)cc1
not listed: [1] | [4] | [8] | [11] | [15] | [18] | [20]
inactive: all other assays above

OCc1ccccc1
not listed: [6] | [15] | [17]
inactive: all other assays above

Nc1nc(N)nc(-c2ccccc2)n1
not listed: [15] | [17]
inactive: all other assays above

CN(C)c1ccc(O)c2c1C[C@H]1C[C@H]3[C@H](N(C)C)C(=O)C(C(N)=O)=C(O)[C@@]3(O)C(=O)C1=C2O
not listed: [17] | [18]
inactive: all other assays above

O=C(O)c1cc2ccccc2cc1O
active: [5] 54.1 µM and 54.5 µM
not listed: [6] | [11] | [17] | [19] | [20]
inactive: all other assays above

C=CC(C)CCCC(C)(C)O (centres undefined)
not listed: [4] | [5] | [8] | [15] | [16] | [20]
inactive: all other assays above

CCCCCCCCCCCCCCCCO
not listed: [17]
inactive: all other assays above

COc1ccccc1OCC(O)CO (centres undefined)
not listed: [6] | [8] | [15] | [16] | [17]
inactive: all other assays above

O=C(OCC1CCC2OC2C1)C1CCC2OC2C1 (centres undefined)
not listed: [11] | [15] | [17] | [19]
inactive: all other assays above

Cc1ccc2ncccc2c1
not listed: [8] | [15] | [17] | [19]
inactive: all other assays above

CCOCC(=O)O
not listed: [15] | [17]
inactive: all other assays above

Cc1ccc(C(C)C)c(O)c1
inactive and 61.1 µM (active): [4]
active: [5] 24.3 µM
not listed: [8] | [11] | [15] | [17] | [20]
inactive: all other assays above

CC(=O)CC(C)(C)O
not listed: [17]
inactive: all other assays above

CCCCCCCO
not listed: [8] | [11] | [17]
inactive: all other assays above

O=C(O)c1ccccc1C(=O)O
not listed: [6] | [8] | [11] | [17]
inactive: all other assays above

COC(=O)c1cccnc1
not listed: [11] | [17] | [18]
inactive: all other assays above

CN/C(=C\[N+](=O)[O-])NCCSCc1csc(CN(C)C)n1
not listed: [17] | [18] | [20]
inactive: all other assays above

C=C(C)C(=O)OCC(C)C
not listed: [8] | [15] | [16] | [17]
inactive: all other assays above

COc1ccc([N+](=O)[O-])cc1N
active: [5] 48.8 µM
not listed: [8] | [15] | [17] | [18]
inactive: all other assays above

CCCCCCCCCCN
not listed: [17] | [20]
inactive: all other assays above

CC1(C)OC[C@@H]2O[C@@]3(C(=O)O)OC(C)(C)O[C@H]3[C@@H]2O1
not listed: [6] | [15] | [16] | [17] | [20]
inactive: all other assays above

COc1ccc(OC)cc1
not listed: [6] | [11] | [17]
inactive: all other assays above

c1ccc(Oc2ccccc2)cc1
not listed: [11] | [15] | [17] | [20]
inactive: all other assays above

C=Cc1ccc(C)cc1
not listed: [11] | [17] | [18] | [19]
inactive: all other assays above

NCCNCCN
not listed: [4] | [5] | [8] | [11] | [15] | [16] | [19] | [20]
inactive: all other assays above

CC(=O)c1ccc(O)cc1
not listed: [11] | [17] | [18] | [19]
inactive: all other assays above

CC(C)(C)c1cc(Cc2cc(C(C)(C)C)c(O)c(C(C)(C)C)c2)cc(C(C)(C)C)c1O
not listed: [8] | [15] | [17] | [18] | [19]
inactive: all other assays above

O=C(O)c1ccc(S(=O)(=O)N(Cl)Cl)cc1
not listed: [6] | [17] | [19] | [20]
inactive: all other assays above
